About 1,400 (0.41%) of roughly 340,000 compounds were called active. What follows is part of a selection rich in actives, with near analogues and random picks from the rest. A number with no mark means an inactive call.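 How the source made its calls: active means response above a set limit, near 3 SD of response in nonfluorescent compounds (cut at about 42% in these data); inactive means the rest.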
target: Beta-2 adrenergic receptor (Homo sapiens) (UniProt P07550); assay: agonist-induced loss of surface beta2AR – cell-based, FAP fluorogen, flow cytometry, primary screen (AID 504454); settings: Am2.2-beta2AR cells, FAP receptor internalization, stronger effect = higher value, concentration not given here
Sequence (P07550 whole entry, looked up): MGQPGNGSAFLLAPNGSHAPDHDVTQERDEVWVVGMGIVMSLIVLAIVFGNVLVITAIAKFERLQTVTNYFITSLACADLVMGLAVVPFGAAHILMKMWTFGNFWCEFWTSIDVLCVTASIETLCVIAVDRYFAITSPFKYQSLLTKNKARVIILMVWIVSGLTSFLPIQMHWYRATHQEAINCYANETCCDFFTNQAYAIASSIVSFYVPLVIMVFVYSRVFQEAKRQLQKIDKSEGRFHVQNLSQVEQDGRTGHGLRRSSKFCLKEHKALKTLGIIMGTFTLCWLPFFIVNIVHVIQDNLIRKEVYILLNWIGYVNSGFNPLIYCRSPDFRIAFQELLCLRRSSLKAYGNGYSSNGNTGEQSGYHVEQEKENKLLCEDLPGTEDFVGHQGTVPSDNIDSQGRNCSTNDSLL

| Compound | response |
| --- | --- |
| O=C(CN1C(=O)C2C3C=CC(C3)C2C1=O)NCC1COc2ccccc2O1 (stereo unspecified) | 1.48% |
| CC(C)(C)OC(=O)CNC(=O)c1[nH]cnc1C(=O)N[C@@H](Cc1ccccc1)C(=O)OCc1ccccc1 | 10.2% |
| COc1cccc2[nH]c(C(=O)NCCc3ccccc3)cc12 | 1.88% |
| Cc1cc(C)nc(S/C=C/C(=O)c2ccccc2)n1 | 41.9% |
| O=C(N/C(=C\c1ccc([N+](=O)[O-])cc1)C(=O)N1CCCCC1)c1ccco1 | 72.5% (active) |
| CSCC(=O)N1CCCC(C(=O)c2cc(F)ccc2F)C1 (stereo unspecified) | -14.2% |
| CSc1ccc(S(=O)(=O)N2CCC(C(=O)NCCc3ccccc3)CC2)cc1 | 21.2% |
| COc1ccc(C2c3ccc(O)cc3Oc3ncn(CCCO)c(=N)c32)cc1OC (stereo unspecified) | -10.4% |
| Cn1c(=O)oc2cc(S(=O)(=O)NCCC(=O)NCc3ccccc3Cl)ccc21 | 0.87% |
| O=C(N[C@@H](Cc1ccccc1)C(=O)OCc1ccccc1)c1nc[nH]c1C(=O)NC1CCNCC1 | -6.96% |
| O=C(O)c1ccc(Cn2cnc3c(=S)nc[nH]c32)cc1 | 5.59% |
| CC(C)CCN(C(=O)c1csnn1)C(C(=O)NC1CCCC1)c1ccccc1 (stereo unspecified) | 7.85% |
| COc1ccc(CS(=O)/C(Cl)=C(/Cl)C(=O)Nc2ccc(OC)nc2)cc1 (stereo unspecified) | 52.3% (active) |
| Cc1cc(C)cc(C(=O)N(CCc2ccccc2)C2=CC3CCC(C2)N3C)c1 (stereo unspecified) | 11.3% |
| COc1cccc(OC)c1C(=O)OCC(=O)/C(C#N)=C(\C)N | 13.3% |
| CSc1nc(-c2ccccc2)nc(C(Cl)Cl)n1 | 81.7% (active) |
| COc1cccc(NC(=O)c2ccc3c(SCC(=O)O)c4c(nc3c2)CCCC4)c1 | 1.27% |
| Cc1ccc(CN2CCN(/N=C/c3cccnc3)CC2)c(C)c1 | 4.74% |
| COC(=O)c1c(NC(=O)C2CC(C)=C(C)CC2C(=O)O)sc2c1CCCCC2 (stereo unspecified) | 4.27% |
| C#CCOCCOCCOCCNc1nc(N2CCN(C(=O)C([C@@H](C)O)n3cc([C@@H](N)CCCCN)nn3)CC2)nc(N2CCN(C(=O)[C@H](CCCCN)n3cc(CN)nn3)CC2)n1 (stereo partly specified) | 1.85% |
| O=C1c2oc3ccccc3c(=O)c2C(c2cccc(O)c2)N1c1ccccn1 (stereo unspecified) | -12.8% |
| COc1ccc(CCNC(=O)C(=O)Nc2ccc3nc4n(c(=O)c3c2)CCCCC4)cc1OC | -7.18% |
| O=C1C=C(NS(=O)(=O)c2ccccc2)C(=O)c2ccccc21 | 1.55% |
| COc1ccc(OC)c(/C=N/NC(=O)CSc2nnc(C)n2-c2ccccc2)c1 | 8.61% |
| CCc1cc(-c2nnc(SCC(=O)NC3CC3)n2C)cs1 | -9.66% |
| CCCCN=C1N/C(=C\c2ccco2)C(=O)N1c1ccccc1 | 0.77% |

Reference: PubChem BioAssay AID504454 (NMMLSC, 2011)
